# Source: the supplement of paper PMC8728848
# Many of the other results were omitted from the sample, so the strongest signals are more common in it than they were.
# B1: Epa3to2 (Candida glabrata) (protein)
# chain: MGSSHHHHHHSSGLVPRGSHMKRELSSQNPFGYPIGCSPQDVAIIPGLTMELYSYPIVSGTPPNCYDASYVDPEYPRTGYLKRKMVGKSTGVTGNLNYKYSVEKACMVKYGNLPAGYNYNEPLTVSNFTMILYGYFKAQTTGLHTFFVNADDLLYINFGAGNAFDCCKREDSKTKLGEYVAYDIWHVDSSKNKVSLFLEKDLYYPIRMFFNNRDNNSSLDLSFSVNGATDQISDFSGYLYSVPDQPDTCPAHIGYDTTCR
# Experiments:
# Assay in all cases: glycan array binding signal (z-score within array); higher = stronger binding
# Details in all cases: glycan notation: IUPAC condensed, linker removed
# [1] = target: GlcNAc(b1-2)Gal(b1-3)GalNAc
# Summary of the method: (§1)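 The Consortium for Functional Glycomics database supplied 3228 glycan arrays, of which those lacking an available protein sequence were dropped. The binding signal, a within-array Z-score, was averaged across arrays of the same protein sequence and across linkers. Negative scores can be read as non-binding.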
# [2] = target: Man(a1-3)[Man(a1-6)]Man(a1-6)[Man(a1-2)Man(a1-3)]Man(b1-4)GlcNAc(b1-4)GlcNAc
# Summary of the method: as §1
# [3] = target: Man(a1-3)[Man(a1-6)]Man(a1-6)[Man(a1-3)]Man
# Summary of the method: as §1
# [4] = target: Neu5Ac(a2-3)Gal(b1-3)GlcNAc(b1-2)Man(a1-3)[Neu5Ac(a2-3)Gal(b1-3)GlcNAc(b1-2)Man(a1-6)]Man(b1-4)GlcNAc(b1-4)GlcNAc
# Summary of the method: as §1
# Neu5Ac(a2-3)Gal(b1-4)Glc = target: Neu5Ac(a2-3)Gal(b1-4)Glc
# Summary of the method: as §1
# [5] = target: Neu5Ac(a2-3)Gal(b1-4)GlcNAc(b1-2)Man
# Summary of the method: as §1
# [6] = target: Neu5Ac(a2-3)Gal(b1-4)GlcNAc(b1-2)[Neu5Ac(a2-3)Gal(b1-4)GlcNAc(b1-4)]Man(a1-3)[GlcNAc(b1-4)][Neu5Ac(a2-3)Gal(b1-4)GlcNAc(b1-2)[Neu5Ac(a2-3)Gal(b1-4)GlcNAc(b1-6)]Man(a1-6)]Man(b1-4)GlcNAc(b1-4)GlcNAc
# Summary of the method: as §1
# [7] = target: Neu5Ac(a2-3)Gal(b1-4)GlcNAc(b1-2)[Neu5Ac(a2-3)Gal(b1-4)GlcNAc(b1-4)]Man(a1-3)[GlcNAc(b1-4)][Neu5Ac(a2-3)Gal(b1-4)GlcNAc(b1-4)Man(a1-6)]Man(b1-4)GlcNAc(b1-4)GlcNAc
# Summary of the method: as §1
# [8] = target: Neu5Ac(a2-3)Gal(b1-4)[Fuc(a1-3)]GlcNAc(b1-2)Man
# Summary of the method: as §1
# [9] = target: Neu5Ac(a2-3)[Neu5Ac(a2-6)]GalNAc
# Summary of the method: as §1
# [10] = target: Neu5Ac(a2-6)Gal(b1-4)GlcNAc(b1-2)Man(a1-3)Man(b1-4)GlcNAc(b1-4)GlcNAc
# Summary of the method: as §1
# [11] = target: Neu5Ac(a2-6)GalNAc(b1-4)GlcNAc
# Summary of the method: as §1
# Neu5Ac(a2-8)Neu5Ac = target: Neu5Ac(a2-8)Neu5Ac
# Summary of the method: as §1
# [12] = target: Neu5Ac(a2-8)Neu5Ac(a2-3)Gal(b1-4)GlcNAc
# Summary of the method: as §1
# [13] = target: Neu5Ac(a2-8)Neu5Ac(a2-8)Neu5Ac(a2-3)[GalNAc(b1-4)]Gal(b1-4)Glc
# Summary of the method: as §1
# Neu5Gc(a2-3)Gal(b1-4)Glc = target: Neu5Gc(a2-3)Gal(b1-4)Glc
# Summary of the method: as §1
# [14] = target: Neu5Gc(a2-3)Gal(b1-4)GlcNAc(b1-3)Gal(b1-4)GlcNAc(b1-2)Man(a1-3)[Neu5Gc(a2-3)Gal(b1-4)GlcNAc(b1-3)Gal(b1-4)GlcNAc(b1-2)Man(a1-6)]Man(b1-4)GlcNAc(b1-4)GlcNAc
# Summary of the method: as §1
# Neu5Gc(a2-6)GalNAc = target: Neu5Gc(a2-6)GalNAc
# Summary of the method: as §1
binder,measurement,setting,value
B1,glycan array binding signal (z-score),[1],-1.16
same,glycan array binding signal (z-score),[2],3.92
same,glycan array binding signal (z-score),[3],0.52
same,glycan array binding signal (z-score),[4],-0.658
same,glycan array binding signal (z-score),Neu5Ac(a2-3)Gal(b1-4)Glc,7.38
same,glycan array binding signal (z-score),[5],2.24
same,glycan array binding signal (z-score),[6],1.37
same,glycan array binding signal (z-score),[7],-0.302
same,glycan array binding signal (z-score),[8],-0.793
same,glycan array binding signal (z-score),[9],-1.13
same,glycan array binding signal (z-score),[10],2.19
same,glycan array binding signal (z-score),[11],-0.698
same,glycan array binding signal (z-score),Neu5Ac(a2-8)Neu5Ac,1.01
same,glycan array binding signal (z-score),[12],0.968
same,glycan array binding signal (z-score),[13],0.534
same,glycan array binding signal (z-score),Neu5Gc(a2-3)Gal(b1-4)Glc,0.038
same,glycan array binding signal (z-score),[14],-0.277
same,glycan array binding signal (z-score),Neu5Gc(a2-6)GalNAc,2.12
